One assay concerns the target Albumin (Bos taurus) (UniProt P02769). As to the kind of experiment: bovine serum albumin binders on microarray, profiling panel, artefact control for SMM control protein annotation, biochemical, small-molecule microarray, Alexa647 label, 635/667 nm fluorescence (AID 1118).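 Also: score merges 667 nm emission intensity and signal-to-noise per printed compound spot.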 The conditions noted are these: BSA-A647 binding, fluorescence 635 nm, higher = more signal.
The nature of assay [1]: small-molecule microarray binders of probe aXIP, primary screen, biochemical, NeuroSMM set, 635/667 nm fluorescence (AID 1119).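 Also: probe is the protein aXip251-270 applied at 1 µg/mL to compound-printed slides; binding of probe to printed compounds measured as 667 nm fluorescence plus signal to noise.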 The conditions noted are these: higher = more signal, called active from +8 up or from −8 down.
Assay [2] can be described thus: small-molecule binders of probe aNOTCH3, primary screen, biochemical, small-molecule microarray, 635/667 nm fluorescence (AID 1120).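 Also: probe is a biotin-tagged antibody raised against NOTCH3 rather than NOTCH3 protein; score merges spot fluorescence near 667 nm with spot signal to noise.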 The conditions noted are these: higher = more signal.
Assay [3] is described as follows: small-molecule binders of probe aNOTCH2, primary screen, biochemical, small-molecule microarray, 635/667 nm fluorescence (AID 1121).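 Also: score merges feature fluorescence read at 667 nm with its signal to noise.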 As to conditions: higher = more signal.
The target of assay [4] is Carbonic anhydrase 2 (Homo sapiens) (UniProt P00918). As to the kind of experiment: CAII small-molecule binders, profiling panel, biochemical, small-molecule microarray, Alexa647-labelled CAII (AID 1122). As to conditions: CAII-A647 binding fluorescence, higher = more signal.
Assay [5] in a line: COS7 lysate on small-molecule microarray, probe aHis, 635 nm (AID 1123).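 Also: z-score combines 667nm fluorescence intensity with signal-to-noise per printed compound spot.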 The conditions noted are these: COS7 cell lysate, fluorescence, higher = more signal.
Assay [6] in a line: compound binding in COS7 lysate, probe aLAP1, primary screen, cell lysate, small-molecule microarray (AID 1124).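 Also: lysate comes from COS7 cells expressing LAP1 and is applied at 0.3 µg/mL; score merges spot fluorescence near 667 nm with signal-to-noise over triplicate slides.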 The conditions noted are these: probe aLAP1, fluorescence, higher = more signal.
The next assay deals with Sam68 (KHDRBS1). As to the kind of experiment: Sam68 small-molecule binders, primary screen, biochemical, small-molecule microarray, 635 nm fluorescence (AID 1125).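 Also: score merges 667 nm channel intensity with signal to noise over triplicate slides.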 As to conditions: small-molecule microarray binding, higher = more signal.
Assay [7] concerns Chordin-like protein 2 (CHRDL2). Description: CHRDL2 small-molecule binders, primary screen, biochemical, small-molecule microarray, 635 nm fluorescence (AID 1126).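 Also: printed compound slides probed with Chrdl2 protein at 4 µg/mL for 1 h at 4 C; score merges 667 nm emission intensity with signal to noise over three replicate slides.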 The conditions noted are these: small-molecule microarray binding, fluorescence 635 nm; higher = more signal.
In assay [8] the target is Concanavalin-A (Canavalia ensiformis) (UniProt P02866). As to the kind of experiment: ConA small-molecule binders, primary screen, artefact control for SMM control protein annotation, biochemical, small-molecule microarray, Alexa647 label, 635 nm (AID 1127).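 Also: z combines 667 nm emission intensity with signal-to-noise across three replicate slides.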 The conditions noted are these: ConA-A647 binding fluorescence, higher = more signal.
Assay [9] is described as follows: anti-His antibody binders, primary screen, artefact control for SMM control protein annotation, biochemical, small-molecule microarray, 635 nm fluorescence (AID 1128).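 Also: score merges feature fluorescence with signal-to-noise for each printed compound spot.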 As to conditions: anti-His Alexa647 antibody binding, higher = more signal.
Assay [10] has as its system Human papillomavirus type 1a E7 protein (residues 1-88). As to the kind of experiment: HPV1a E7 small-molecule binders, primary screen, biochemical, small-molecule microarray, residues 1-88, 635 nm (AID 1129). The conditions noted are these: small-molecule microarray binding, fluorescence 635 nm; higher = more signal.
Assay [11] has as its target Focal adhesion kinase 1 (Homo sapiens) (UniProt Q05397). Description: small-molecule microarray binders of FAK, primary screen, biochemical, 635/667 nm fluorescence, BSA, DTT (AID 1130).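 Also: composite of spot emission at 667 nm and signal to noise over triplicate slides.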 The conditions noted are these: PTK2 binding, 635 nm fluorescence, higher = more signal.
The test system of assay [12] is Fibrinogen (Alexa647-labelled). Description: fibrinogen binders on compound microarrays, profiling panel, artefact control for SMM control-protein annotation, biochemical, small-molecule microarray, 635/667 nm fluorescence (AID 1131).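 Also: z-score merges 667 nm fluorescence with per-spot signal-to-noise over triplicate slides.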 The conditions noted are these: fibrinogen-A647 binding fluorescence, higher = more signal.
Assay [13] addresses Follistatin (Homo sapiens) (UniProt P19883). Description: follistatin binders on small-molecule microarrays, primary screen, biochemical, small-molecule microarray, 635/667 nm fluorescence (AID 1132). As to conditions: FST binding, 635 nm fluorescence, higher = more signal.
Assay [14] concerns the target Fibroblast growth factor 2 (Homo sapiens) (UniProt P09038). As to the kind of experiment: FGF2 binders on small-molecule microarrays, primary screen, biochemical, small-molecule microarray, 635/667 nm fluorescence (AID 1133). As to conditions: small-molecule microarray binding, FGF2, fluorescence 635/667; higher = more signal.
The nature of assay [15]: mitochondrial membrane potential change in A549 cells, profiling panel, cell-based, JC-1 fluorescence, basal, 24 h, 100 nL (AID 1138).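 Also: A549 lung adenocarcinoma cells under basal conditions with no added stimulus; test concentration not given here.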 As to conditions: higher = more signal.
The subject of a further assay is Lefty1. Description: Lefty1 binders on small-molecule microarrays, primary screen, biochemical, small-molecule microarray, 635/667 nm fluorescence (AID 1139). The conditions noted are these: small-molecule microarray binding, fluorescence 635/667; higher = more signal.
Assay [16] concerns wheat germ agglutinin (Triticum aestivum), Alexa647-labelled. As to the kind of experiment: wheat germ agglutinin binders on compound microarrays, profiling panel, artefact control for SMM control-protein annotation, biochemical, small-molecule microarray, 635/667 nm fluorescence (AID 1140).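 Also: score merges 667 nm feature emission with signal to noise over triplicate slides.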 As to conditions: WGA-A647 binding, 635 nm fluorescence, higher = more signal.
For assay [17], the target named is Luciferin 4-monooxygenase (Photinus pyralis) (UniProt P08659). Description: firefly luciferase enzyme inhibitors, primary screen, biochemical, luminescence, purified enzyme, 2006 set (AID 1141).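 Also: cell-free assay with purified firefly luciferase at 100 ng per well in PBS; test concentration not given here.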 The conditions noted are these: SteadyGlo luminescence, 30 min, higher = more signal, called active from +8 up or from −8 down.

Calls of active or inactive are those of the source.

Albumin (Bos taurus), sequence (P02769 whole entry, looked up): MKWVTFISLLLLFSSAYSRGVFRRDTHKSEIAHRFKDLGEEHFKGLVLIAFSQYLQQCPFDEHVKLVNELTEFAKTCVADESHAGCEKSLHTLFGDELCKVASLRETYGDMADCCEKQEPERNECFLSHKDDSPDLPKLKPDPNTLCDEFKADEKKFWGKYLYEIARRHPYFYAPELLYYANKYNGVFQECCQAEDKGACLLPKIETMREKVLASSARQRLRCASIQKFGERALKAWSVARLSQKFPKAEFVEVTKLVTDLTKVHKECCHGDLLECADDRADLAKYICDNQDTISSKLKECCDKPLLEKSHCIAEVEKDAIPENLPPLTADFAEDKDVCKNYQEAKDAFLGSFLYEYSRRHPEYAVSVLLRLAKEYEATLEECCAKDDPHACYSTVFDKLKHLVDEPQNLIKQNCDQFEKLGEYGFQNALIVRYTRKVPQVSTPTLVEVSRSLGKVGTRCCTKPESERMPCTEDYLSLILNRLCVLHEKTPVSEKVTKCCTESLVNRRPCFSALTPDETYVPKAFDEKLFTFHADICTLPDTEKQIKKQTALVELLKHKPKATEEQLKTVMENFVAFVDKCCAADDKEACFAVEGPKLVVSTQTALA
Focal adhesion kinase 1 (Homo sapiens), sequence (Q05397 whole entry, looked up): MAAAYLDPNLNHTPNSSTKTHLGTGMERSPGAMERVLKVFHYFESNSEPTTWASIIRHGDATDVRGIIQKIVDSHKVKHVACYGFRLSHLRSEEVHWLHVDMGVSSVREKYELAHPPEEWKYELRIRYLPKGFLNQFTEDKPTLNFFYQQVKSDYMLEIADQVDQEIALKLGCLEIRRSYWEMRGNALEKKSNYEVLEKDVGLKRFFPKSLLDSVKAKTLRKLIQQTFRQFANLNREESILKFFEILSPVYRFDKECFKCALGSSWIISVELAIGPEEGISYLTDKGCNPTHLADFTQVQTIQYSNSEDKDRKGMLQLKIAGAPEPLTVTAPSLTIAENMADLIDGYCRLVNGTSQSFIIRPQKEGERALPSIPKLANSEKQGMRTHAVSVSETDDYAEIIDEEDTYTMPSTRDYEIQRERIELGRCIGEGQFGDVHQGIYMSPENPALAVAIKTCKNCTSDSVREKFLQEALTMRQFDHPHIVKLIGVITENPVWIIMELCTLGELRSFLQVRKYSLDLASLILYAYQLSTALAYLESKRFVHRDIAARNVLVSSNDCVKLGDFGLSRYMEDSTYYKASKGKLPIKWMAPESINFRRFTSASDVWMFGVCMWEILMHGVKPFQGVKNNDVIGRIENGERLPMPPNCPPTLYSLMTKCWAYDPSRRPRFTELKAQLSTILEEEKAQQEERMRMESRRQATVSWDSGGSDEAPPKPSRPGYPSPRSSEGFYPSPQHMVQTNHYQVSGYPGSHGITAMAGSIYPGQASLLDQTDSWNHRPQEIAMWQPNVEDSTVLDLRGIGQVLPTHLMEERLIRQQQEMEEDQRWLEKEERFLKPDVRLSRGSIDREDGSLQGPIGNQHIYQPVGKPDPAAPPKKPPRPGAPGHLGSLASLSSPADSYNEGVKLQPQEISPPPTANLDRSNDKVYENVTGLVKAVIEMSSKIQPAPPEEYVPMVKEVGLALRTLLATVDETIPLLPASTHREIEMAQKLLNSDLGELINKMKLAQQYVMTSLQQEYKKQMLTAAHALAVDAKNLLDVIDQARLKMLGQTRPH
Concanavalin-A (Canavalia ensiformis), sequence (P02866 whole entry, looked up): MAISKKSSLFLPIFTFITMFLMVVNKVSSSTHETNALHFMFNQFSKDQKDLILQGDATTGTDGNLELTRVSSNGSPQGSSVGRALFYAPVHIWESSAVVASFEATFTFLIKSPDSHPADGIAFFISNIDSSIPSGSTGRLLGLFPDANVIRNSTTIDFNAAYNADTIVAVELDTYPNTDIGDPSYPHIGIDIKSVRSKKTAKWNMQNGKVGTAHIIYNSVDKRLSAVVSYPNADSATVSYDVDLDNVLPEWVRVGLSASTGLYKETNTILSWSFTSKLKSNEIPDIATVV
Follistatin (Homo sapiens), sequence (P19883 whole entry, looked up): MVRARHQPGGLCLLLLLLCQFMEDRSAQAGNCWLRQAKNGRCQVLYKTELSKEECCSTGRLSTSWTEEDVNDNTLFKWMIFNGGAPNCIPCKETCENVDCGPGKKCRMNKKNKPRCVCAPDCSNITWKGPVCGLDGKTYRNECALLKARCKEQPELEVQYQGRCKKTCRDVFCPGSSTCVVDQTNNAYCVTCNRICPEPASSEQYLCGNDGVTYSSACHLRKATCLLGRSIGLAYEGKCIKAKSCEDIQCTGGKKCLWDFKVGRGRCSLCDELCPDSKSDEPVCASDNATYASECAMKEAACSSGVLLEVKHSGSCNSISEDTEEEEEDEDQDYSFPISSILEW
Fibroblast growth factor 2 (Homo sapiens), sequence (P09038 whole entry, looked up): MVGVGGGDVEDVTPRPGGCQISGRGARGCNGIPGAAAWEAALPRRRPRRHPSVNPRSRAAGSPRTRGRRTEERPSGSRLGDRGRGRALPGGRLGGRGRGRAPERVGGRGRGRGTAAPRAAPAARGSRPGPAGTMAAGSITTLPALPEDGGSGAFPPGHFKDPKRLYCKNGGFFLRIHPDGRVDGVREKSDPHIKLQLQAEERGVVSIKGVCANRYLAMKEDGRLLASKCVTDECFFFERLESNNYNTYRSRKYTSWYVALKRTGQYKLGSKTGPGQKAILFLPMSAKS
Luciferin 4-monooxygenase (Photinus pyralis), sequence (P08659 whole entry, looked up): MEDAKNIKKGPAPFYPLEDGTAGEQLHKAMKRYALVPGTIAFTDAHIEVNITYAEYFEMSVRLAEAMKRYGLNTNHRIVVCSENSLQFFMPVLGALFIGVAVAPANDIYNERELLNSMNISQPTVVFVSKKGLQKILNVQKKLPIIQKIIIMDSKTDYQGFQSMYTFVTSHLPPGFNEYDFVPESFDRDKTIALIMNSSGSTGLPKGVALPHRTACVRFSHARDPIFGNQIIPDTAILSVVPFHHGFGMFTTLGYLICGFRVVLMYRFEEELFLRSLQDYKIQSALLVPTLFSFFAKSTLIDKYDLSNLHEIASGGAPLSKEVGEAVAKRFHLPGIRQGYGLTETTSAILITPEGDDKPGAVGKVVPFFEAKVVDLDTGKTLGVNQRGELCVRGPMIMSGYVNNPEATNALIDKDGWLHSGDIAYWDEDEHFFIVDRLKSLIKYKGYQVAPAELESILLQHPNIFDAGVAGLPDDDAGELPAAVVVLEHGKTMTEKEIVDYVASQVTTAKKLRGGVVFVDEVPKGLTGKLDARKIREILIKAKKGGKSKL

On to `CO[C@H]1O[C@H](CO)[C@@H](OC(=O)Nc2ccccc2)[C@@H]2OC(=O)[C@@H](Cc3ccc4ccccc4c3)C/C=C/C[C@H](Cc3ccc4ccccc4c3)C(=O)O[C@@H]12`, for which the composite z-score in the assay with Albumin (Bos taurus) is 0.615; in assay [2], -0.0371; in [3], -0.146; in assay [4], 0.324; in [5] it was 1.38; in assay [6], 0.313. Further, the composite z-score with Sam68 (KHDRBS1) was 1.21; in [7], 0.34; in assay [8] it was 0.983; in assay [9], 0.79; in assay [10], 1.2; in assay [11], 1.12. The composite z-score in assay [12] was 0.768; in assay [13] it was 0.935; in [14], 0.477; in the assay on Lefty1 it was 0.698; in assay [16], 0.807. In assay [1], the composite Z-score is 1.08 (inactive). For the same molecule, the z-score is 0.461 in [15] and -1.97 (inactive) in assay [17].
For the molecule `COC(=O)[C@@]1(Cc2ccc(OC)cc2)[C@H]2c3cc(C(=O)N4CCCC4)n(CCSCCO)c3C[C@H]2CN1C(=O)c1ccccc1`, the composite z-score was found to be 0.905 in the assay with Albumin (Bos taurus); 0.211 in assay [2]; 0.0312 in assay [3]; 0.678 in assay [4]; 3.24 in assay [5]; 0.247 in assay [6]. The composite z-score in the assay with Sam68 (KHDRBS1) is 0.657; in assay [7] it was -0.633; in [8] it was 0.941; in assay [9], 2.01; in [10], 1.29; in assay [11], 0.529. Further, the composite z-score in [12] is 0.787; in assay [13], -0.0598; in [14], -0.254; in the assay on Lefty1, -0.731; in assay [16] it was 1.39. In addition, the composite Z-score in assay [1] was 0.228 (inactive). For the same molecule, the z-score is 0.572 in assay [15] and 0.644 (inactive) in assay [17].
For `CC(C)(C)OC(=O)CC[C@]1(C(N)=O)N=C(c2ccc(OCCCO)cc2)O[C@H]1c1ccccc1`, the composite z-score with Albumin (Bos taurus) stood at 0.963; in assay [2], 0.405; in [3], 0.133; in assay [4], 0.848; in assay [5], 3.21; in [6] it was 0.834. Also, the composite z-score in the assay with Sam68 (KHDRBS1) was 1.25; in [7] it was -1.34; in [8], 0.32; in [9] it was 2.07; in assay [10] it was 1.2; in [11] it was 0.35. Also, the composite z-score in assay [12] was 0.407; in assay [13], 0.839; in assay [14], 0.29; in the assay on Lefty1 it was -0.388; in assay [16], 1.48. Further, the composite Z-score in assay [1] is 0.0933 (inactive). For the same molecule, the z-score in [15] was 1.04; in assay [17], -0.47 (inactive).
Consider `NC(=O)[C@@]1(Cc2ccccc2)N=C(c2ccc(OCCCO)cc2)O[C@H]1c1ccccc1`, for which the composite z-score worked out at 0.852 in the assay with Albumin (Bos taurus); 0.0276 in [2]; 0.0247 in [3]; 0.721 in assay [4]; 3.05 in [5]; 0.593 in assay [6]. Also, the composite z-score was 0.572 in the assay on Sam68 (KHDRBS1); -0.643 in [7]; 0.737 in [8]; 3.01 in assay [9]; 0.614 in assay [10]; 0.0867 in [11]. Besides, the composite z-score in [12] is 0.648; in assay [13] it was 0.62; in assay [14], 0.686; in the assay on Lefty1 it was -0.846; in assay [16] it was 1.3. The composite Z-score in assay [1] is 0.546 (inactive). Moreover, the z-score was 0.184 in assay [15] and -1 (inactive) in [17].
As for `O=C1O[C@H](c2ccccc2)[C@H](c2ccccc2)N2[C@H]1[C@@H](C(=O)NC[C@H](O)c1ccccc1)[C@]1(C(=O)Nc3ccccc31)[C@H]2c1ccc(O)cc1`, the composite z-score with Albumin (Bos taurus) is 0.626; in assay [2] it was -0.0328; in assay [3] it was -0.0629; in [4], 0.66; in assay [5] it was 1.19; in [6] it was 0.463. Moreover, the composite z-score with Sam68 (KHDRBS1) was found to be 0.959; in assay [7], 1.23; in [8] it was 1.01; in assay [9], 0.885; in assay [10] it was 0.973; in [11] it was 0.223. Further, the composite z-score in [12] worked out at 0.141; in assay [13], 1.22; in [14], 1.71; in the assay with Lefty1 it was 0.947; in assay [16], 0.39. Moreover, in [1], the composite Z-score was -0.35 (inactive). Further, the z-score is -0.236 in assay [15] and 0.363 (inactive) in [17].
Consider `CCN(CC)c1ccc(N2CC=CC34O[C@@H]5/C=C\CCC(C)OC(=O)C5[C@H]3C(=O)N(CCCCCO)[C@@H]4C2=O)cc1` (stereo not given in full), for which the composite z-score with Albumin (Bos taurus) was -0.295; in assay [2], -0.222; in assay [3], -0.19; in assay [4] it was 0.905; in assay [5], -1.05; in [6], -0.472. The composite z-score with Sam68 (KHDRBS1) was -2.57; in [7], -1.16; in assay [8], -2.12; in [9], -0.117; in assay [10] it was -0.886; in assay [11], -0.336. Further, the composite z-score is -0.899 in assay [12]; -0.614 in [13]; -0.48 in assay [14]; -0.978 in the assay with Lefty1; 0.208 in [16]. Besides, the composite Z-score in [1] is -0.4 (inactive). Moreover, the z-score in [15] is 0.105; in [17] it was -0.659 (inactive).

The values are drawn from PubChem BioAssay.
